Experiment [1] deals with Glutathione peroxidase 1 (Homo sapiens) (UniProt P07203). The experiment in a line: Primary qHTS Assay for Inhibitors of Recombinant Selenoprotein Glutathione Peroxidase 1 (GPX1) (AID 1845191). Also: nearly all actives have a fitted effect of over 65% in size. The essentials: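 NADPH consumption tracked by fluorescence at 340/450 nm between t=0 and t=15 min, room temperature. Final mix: 10 nM GPX1, 100 nM glutathione reductase, 1 mM GSH, 0.5 mM NADPH, 0.5 mM cumene hydroperoxide, 0.01% BSA; 30 min compound–enzyme preincubation.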
(In general: In qHTS, concentration-response curves come from the screen itself.)

Experiment [2] has as its target Phospholipid hydroperoxide glutathione peroxidase GPX4 (Homo sapiens) (UniProt P36969). The experiment in a line: Primary qHTS Assay for Inhibitors of Recombinant Selenoprotein Glutathione Peroxidase 4 (GPX4) (AID 1845192). Also: nearly all actives have a fitted effect of over 65% in size. The gist of the method:
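NADPH consumption followed by fluorescence at 340/450 nm, t=0 and after 15 min at room temperature. Reaction started with cumene hydroperoxide (0.5 mM final) after 30 min compound–GPX4 preincubation; final 200 nM GPX4, 100 nM GR, 1 mM GSH, 0.5 mM NADPH.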

The target of experiment [3] is Luciferin 4-monooxygenase (Photinus pyralis) (UniProt P08659). The experiment in a line: Primary firefly luciferase (FLuc) qHTS assay for identification of artifact compounds. (AID 1845220). Also: nearly all actives have a fitted effect of over 60% in size. The essentials: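 FLuc 10 nM; luciferin 10 uM; ATP 10 uM; Tris-acetate pH 7.6, Mg-acetate 10 mM; 15 min RT preincubation; 5 min reaction; luminescence.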
The nature of experiment [4]: Primary fluorescence-based thiol-reactive (MSTI) qHTS assay for identification of artifact compounds. (AID 1845221). Also: nearly all actives have a fitted effect of over 65% in size. Also: potency is read from the fitted curve at half-maximal effect. The essentials:
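In PBS pH 7.4 with 2% DMSO, each compound met 4 uM MSTI for one hour at ambient temperature, shielded from light, before fluorescence detection.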

For experiment [5], the system named is Nanoluciferase (engineered Oplophorus gracilirostris luciferase). The experiment is described as follows: Primary Nanoluciferase (NLuc) qHTS assay for identification of artifact compounds. (AID 1845222).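 Also: NLuc secreted into diluted conditioned medium of S16 cells; series mostly up to about 54 µM.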 The essentials: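 NLuc from S16 cell medium (1:55) plus test compounds, 15 min, room temperature. Luminescence after Nano-Glo (1:100) addition, 5 min.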
Experiment [6] is described as follows: Primary redox qHTS assay for identification of artifact compounds. (AID 1845223). The essentials:
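Redox-cycling detection via DTT (250 uM final) oxidation coupled to Amplex Red (25 uM)/HRP (250 mU/mL) in HBSS. 15 min preincubation plus 30 min after DTT, room temperature. Ex/Em 525/598 nm; 4-parameter Hill fit against DMSO and 10 uM DA3003.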

Values without a mark were called inactive. Inconclusive results are not listed. Active and inactive are the calls of the source. Calls follow the shape of the dose curve; as a rule, active = well fitted curve in the direction sought with a large enough effect; inconclusive = small, poorly fitted or top-dose-only effect, or another doubt; inactive = no such curve, though single readings can be large; an effect the other way counts as inactive or inconclusive.

Phospholipid hydroperoxide glutathione peroxidase GPX4 (Homo sapiens), sequence (P36969 whole entry, looked up): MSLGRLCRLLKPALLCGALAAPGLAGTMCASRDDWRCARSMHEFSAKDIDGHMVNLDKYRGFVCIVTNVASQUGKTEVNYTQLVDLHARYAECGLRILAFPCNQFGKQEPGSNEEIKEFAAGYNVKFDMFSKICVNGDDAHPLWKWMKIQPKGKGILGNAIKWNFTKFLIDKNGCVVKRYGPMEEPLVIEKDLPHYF
Glutathione peroxidase 1 (Homo sapiens), sequence (P07203 whole entry, looked up): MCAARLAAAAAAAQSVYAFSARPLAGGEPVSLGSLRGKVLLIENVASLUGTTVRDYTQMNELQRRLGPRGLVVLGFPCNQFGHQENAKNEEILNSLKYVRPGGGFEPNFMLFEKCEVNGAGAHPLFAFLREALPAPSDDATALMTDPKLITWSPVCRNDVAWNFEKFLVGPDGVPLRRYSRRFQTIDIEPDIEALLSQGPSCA

Turning to `C=C(C)C1=C[C@@]2(C)C(=CC1=O)CC[C@@H](O)[C@@H]2C`, the Potency entry in experiment [1], in experiment [2], in experiment [3], in experiment [4], in experiment [5] and in experiment [6] was “inactive” each time.

As to `CNS(=O)(=O)c1ccccc1Nc1nc(Nc2ccc(N3CCN(C)CC3)cc2OC)ncc1Br`, the Potency result in experiment [1], in experiment [2], in experiment [3], in experiment [5] and in experiment [6] was “inactive” throughout. Also, the Potency in experiment [4] was 2670 nM (active).

Consider `N#Cc1cc(C2=Nc3ccc(Br)cc3NC(=O)C2)ccn1`, for which the Potency entry in experiment [1], in experiment [2], in experiment [3], in experiment [4], in experiment [5] and in experiment [6] was “inactive” each time.

With `COC1=CC(=O)C[C@@H](C)[C@@]12Oc1c(Cl)c(OC)cc(OC)c1C2=O`, the Potency result in experiment [1], in experiment [2], in experiment [3], in experiment [4], in experiment [5] and in experiment [6] was “inactive” throughout.

As to `Fc1ccc(-c2nc(-c3ccccc3F)[nH]c2-c2ccncc2)cc1`, the Potency entry in experiment [1], in experiment [2], in experiment [3], in experiment [4], in experiment [5] and in experiment [6] was “inactive” throughout.

Turning to `CN1CCN(S(=O)(=O)c2ccc(-c3cnc(N)c(C(=O)Nc4cccnc4)n3)cc2)CC1`, the Potency entry in experiment [1], in experiment [2], in experiment [3], in experiment [4], in experiment [5] and in experiment [6] was “inactive” each time.

With `N#Cc1ccc(O[C@@H]2c3ccccc3C[C@H]2N2CCC[C@@H](N)C2)c(Cl)c1`, the Potency result in experiment [1], in experiment [2], in experiment [3], in experiment [4], in experiment [5] and in experiment [6] was “inactive” in each case.

In the case of `O=C(NC1(c2ccccc2)CC1)c1c(CN2CCC(N3CCCCC3)CC2)c(-c2cccc(C(F)(F)F)c2)nc2cc(Br)ccc12`, the Potency entry in experiment [1], in experiment [2], in experiment [3], in experiment [4], in experiment [5] and in experiment [6] was “inactive” each time.

With `C[C@@H](N[C@H]1CCCC[C@@H]1NC(=O)c1ccc(Cl)cc1)c1cccc2ccccc12`, the Potency entry in experiment [1], in experiment [2], in experiment [3], in experiment [4], in experiment [5] and in experiment [6] was “inactive” in each case.

For the compound `N#CC(CCCN1CCC(O)(c2ccc(Cl)cc2)CC1)(c1ccccc1)c1ccccc1`, the Potency entry in experiment [1], in experiment [2], in experiment [3], in experiment [4], in experiment [5] and in experiment [6] was “inactive” in each case.

For the compound `C/C=C(/C)C(=O)O[C@@H]1C[C@@H](OC(=O)CC(C)C)C2(C)C3C(=O)C=C(C)C2C3C1(C)C` (some centres undefined), the Potency result in experiment [1], in experiment [2], in experiment [3], in experiment [4], in experiment [5] and in experiment [6] was “inactive” throughout.

For the compound `CC#CC(=O)Nc1ccc2ncnc(Nc3cccc(Br)c3)c2c1`, the Potency entry in experiment [1], in experiment [2], in experiment [3], in experiment [4], in experiment [5] and in experiment [6] was “inactive” throughout.

With `O=C1COc2nccc(-c3ccccc3F)c2CN1Cc1cc(C(F)(F)F)cc(C(F)(F)F)c1`, the Potency result in experiment [1], in experiment [2], in experiment [3], in experiment [4], in experiment [5] and in experiment [6] was “inactive” each time.

For the compound `O=C(Nc1ccc(C(O)(C(F)(F)F)C(F)(F)F)cc1)c1ccc(C(F)(F)F)cc1`, the Potency result in experiment [1], in experiment [2], in experiment [3], in experiment [4], in experiment [5] and in experiment [6] was “inactive” each time.

For `N#CC(CCCN1CCN(/N=C/c2cccnc2)CC1)(c1ccccc1)c1ccccc1`, the Potency entry in experiment [1], in experiment [2], in experiment [3], in experiment [4], in experiment [5] and in experiment [6] was “inactive” throughout.

With `CC(C)(C)Oc1ccc(OCC2Cc3ccccc3CN2C(=O)c2cccc3ccccc23)cc1` (centres undefined), the Potency result in experiment [1], in experiment [2], in experiment [3], in experiment [4], in experiment [5] and in experiment [6] was “inactive” in each case.

As for `C/C=C(\C)C(=O)OC1C(C)C2(O)C(C=C(CO)CC3(O)C(=O)C(C)=CC32)C2C(C)(C)C12OC(=O)C(C)C` (centres undefined), the Potency result in experiment [1], in experiment [2], in experiment [3], in experiment [4], in experiment [5] and in experiment [6] was “inactive” each time.

Turning to `Cc1ccccc1C(C(=O)NC1CCCCC1)N(C(=O)Cn1cnc2ccccc21)c1cccc(F)c1` (centres undefined), the Potency entry in experiment [1], in experiment [2], in experiment [3], in experiment [4], in experiment [5] and in experiment [6] was “inactive” throughout.

Consider `C=CC(=O)Nc1cc(-n2c(=O)ccc3cnc4ccc(-c5ccc(NS(C)(=O)=O)cc5)cc4c32)ccc1C`, for which the Potency entry in experiment [1], in experiment [2], in experiment [3], in experiment [4], in experiment [5] and in experiment [6] was “inactive” each time.

The record behind these values is PubChem BioAssay (NCATS).
